A short description of test [1]: Quantitative High-Throughput drug screen in 47 multiple myeloma cell lines against the NCATS MIPE library collection: FR4_PLB cell viability assay (AID 1918924; also: nearly all actives have a fitted effect of over 35% in size; also: potency is read from the fitted curve at half-maximal effect). Particulars: FR4_PLB myeloma cells viability, CellTiter-Glo ATP, 48 h; series mostly up to 45.8 µM. Put shortly:
(§1)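 qHTS of the MIPE 4.0 collection: 500 myeloma cells/well, 48 h drug exposure at 37C in 5% CO2, then CellTiter-Glo for 5 min at room temperature before luminescence reading.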

Test [2] can be described thus: Quantitative High-Throughput drug screen in 47 multiple myeloma cell lines against the NCATS MIPE library collection: Delta47_JCRB cell viability assay (AID 1918925; also: nearly all actives have a fitted effect of over 45% in size; also: potency is read from the fitted curve at half-maximal effect). Particulars: Delta47 myeloma viability, CellTiter-Glo ATP, 48 h; series mostly up to 45.8 µM. Put shortly:
(§2)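 Luminescent ATP measurement with CellTiter-Glo gives viability, scaled between DMSO-only wells (100%) and media-only wells (0%). Cells, 500 per well, faced library compounds for 48 hours at 37C.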

A short description of test [3]: Quantitative High-Throughput drug screen in 47 multiple myeloma cell lines against the NCATS MIPE library collection: EJM_DSMZ cell viability assay (AID 1918926; also: nearly all actives have a fitted effect of over 30% in size). Particulars: EJM myeloma cell viability, CellTiter-Glo ATP, 48 h; series mostly up to 45.8 µM. Put shortly: as §2
On the technique in general: ATP-based viability assays read luminescence as a measure of living cells.

Test [4] in a line: Quantitative High-Throughput drug screen in 47 multiple myeloma cell lines against the NCATS MIPE library collection: AMO1_DSMZ cell viability assay (AID 1918927; also: nearly all actives have a fitted effect of over 30% in size; also: potency is read from the fitted curve at half-maximal effect). Particulars: AMO1 myeloma cells viability, CellTiter-Glo ATP luminescence, 48 h; series mostly up to 45.8 µM. Put shortly:
as §2

Test [5] can be described thus: Quantitative High-Throughput drug screen in 47 multiple myeloma cell lines against the NCATS MIPE library collection: ARD_JJKsccE7 cell viability assay (AID 1918929; also: potency is read from the fitted curve at half-maximal effect). Particulars: ARD myeloma cell line viability, CellTiter-Glo, 48 h; series mostly up to 45.8 µM. Put shortly:
as §2

Test [6] in a line: Quantitative High-Throughput drug screen in 47 multiple myeloma cell lines against the NCATS MIPE library collection: KMM1_JCRB cell viability assay (AID 1918960). Also: nearly all actives have a fitted effect of over 30% in size. Also: potency is read from the fitted curve at half-maximal effect. As to conditions: KMM1 myeloma viability, CellTiter-Glo ATP luminescence, 48 h; series mostly up to 45.8 µM. Put shortly: (§3)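 Each line was plated at 500 cells/well and treated 48 h with library drugs. Viability came from CellTiter-Glo luminescence relative to DMSO and cell-free medium controls.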

Test [7] can be described thus: Quantitative High-Throughput drug screen in 47 multiple myeloma cell lines against the NCATS MIPE library collection: JIM3_ECACC cell viability assay (AID 1918963; also: nearly all actives have a fitted effect of over 35% in size; also: potency is read from the fitted curve at half-maximal effect). As to conditions: JIM3 myeloma viability, CellTiter-Glo ATP, 48 h; series mostly up to 45.8 µM. In short, it runs like this: as §1
A short description of test [8]: Quantitative High-Throughput drug screen in 47 multiple myeloma cell lines against the NCATS MIPE library collection: JIM1_ECACC cell viability assay (AID 1918964; also: potency is read from the fitted curve at half-maximal effect). As to conditions: JIM1 myeloma viability, CellTiter-Glo ATP luminescence, 48 h; series mostly up to 45.8 µM. Put shortly:
as §2

The nature of test [9]: Quantitative High-Throughput drug screen in 47 multiple myeloma cell lines against the NCATS MIPE library collection: INA6_PLB cell viability assay (AID 1918965; also: nearly all actives have a fitted effect of over 55% in size; also: potency is read from the fitted curve at half-maximal effect). As to conditions: INA6 myeloma viability, CellTiter-Glo ATP luminescence, 48 h; series mostly up to 45.8 µM. Put shortly: as §2
Test [10] can be described thus: Quantitative High-Throughput drug screen in 47 multiple myeloma cell lines against the NCATS MIPE library collection: H1112_PLB cell viability assay (AID 1918967; also: nearly all actives have a fitted effect of over 30% in size; also: potency is read from the fitted curve at half-maximal effect). As to conditions: H1112 myeloma cells viability, ATP luminescence, 48 h; series mostly up to 45.8 µM. In short, it runs like this:
as §2

Test [11] in a line: Quantitative High-Throughput drug screen in 47 multiple myeloma cell lines against the NCATS MIPE library collection: Karpas25_ECACC cell viability assay (AID 1918968; also: nearly all actives have a fitted effect of over 35% in size; also: potency is read from the fitted curve at half-maximal effect). Particulars: Karpas25 myeloma viability, CellTiter-Glo ATP, 48 h; series mostly up to 45.8 µM. In short, it runs like this: as §2
A short description of test [12]: Quantitative High-Throughput drug screen in 47 multiple myeloma cell lines against the NCATS MIPE library collection: KMS27_JCRB cell viability assay (AID 1918970). Also: nearly all actives have a fitted effect of over 30% in size. Also: potency is read from the fitted curve at half-maximal effect. As to conditions: KMS27 myeloma cells, CellTiter-Glo ATP viability, 48 h; series mostly up to 45.8 µM. In short, it runs like this:
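Myeloma cells (500 per well) were exposed to MIPE 4.0 compounds for 48 h at 37 °C, 5% CO2; viability was read as ATP luminescence with CellTiter-Glo, normalized to DMSO-only (100%) and media-only (0%) wells.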

Test [13] is described as follows: Quantitative High-Throughput drug screen in 47 multiple myeloma cell lines against the NCATS MIPE library collection: KMS12BM_JCRB cell viability assay (AID 1918971). Also: nearly all actives have a fitted effect of over 35% in size. Also: potency is read from the fitted curve at half-maximal effect. Particulars: KMS12BM myeloma viability, CellTiter-Glo ATP, 48 h; series mostly up to 45.8 µM. In short, it runs like this:
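Steps: seed 500 cells per well; pin-transfer MIPE 4.0 library; incubate 48 h at 37C, 5% CO2, humidified; add CellTiter-Glo, 5 min room temperature; read luminescence.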

Test [14] in a line: Quantitative High-Throughput drug screen in 47 multiple myeloma cell lines against the NCATS MIPE library collection: ARP1_JJKsccF8 cell viability assay (AID 1918928; also: nearly all actives have a fitted effect of over 40% in size; also: potency is read from the fitted curve at half-maximal effect). As to conditions: ARP1 myeloma cells viability, CellTiter-Glo ATP, 48 h; series mostly up to 45.8 µM. In short, it runs like this:
as §3

Test [15] in a line: Quantitative High-Throughput drug screen in 47 multiple myeloma cell lines against the NCATS MIPE library collection: Karpas620_DSMZ cell viability assay (AID 1918959). Also: nearly all actives have a fitted effect of over 30% in size. Also: potency is read from the fitted curve at half-maximal effect. As to conditions: Karpas620 myeloma viability, CellTiter-Glo ATP luminescence, 48 h; series mostly up to 45.8 µM. Put shortly:
as §1

Test [16] can be described thus: Quantitative High-Throughput drug screen in 47 multiple myeloma cell lines against the NCATS MIPE library collection: KHM11_PLB cell viability assay (AID 1918962). Also: nearly all actives have a fitted effect of over 35% in size. Also: potency is read from the fitted curve at half-maximal effect. As to conditions: KHM11 myeloma cell viability, CellTiter-Glo ATP luminescence, 48 h; series mostly up to 45.8 µM. Put shortly:
as §1

The nature of test [17]: Quantitative High-Throughput drug screen in 47 multiple myeloma cell lines against the NCATS MIPE library collection: Karpas417_ECACC cell viability assay (AID 1918961). As to conditions: Karpas417 myeloma viability, CellTiter-Glo ATP luminescence, 48 h; viability (% of DMSO): at 45.8 µM (top of the series). Put shortly: as §2
The nature of test [18]: Quantitative High-Throughput drug screen in 47 multiple myeloma cell lines against the NCATS MIPE library collection: JJN3_DSMZ cell viability assay (AID 1918966; also: potency is read from the fitted curve at half-maximal effect; nearly all actives have a fitted effect of over 50% in size). Particulars: JJN3 myeloma cells viability, CellTiter-Glo ATP, 48 h; series mostly up to 45.8 µM. Put shortly:
as §2

SMILES strings stand for the structures. Results filed as inconclusive are left out. A number with no mark means an inactive call. Activity calls are given as the source filed them. Calls follow the shape of the dose curve; as a rule, active = well fitted curve in the direction sought with a large enough effect; inconclusive = small, poorly fitted or top-dose-only effect, or another doubt; inactive = no such curve, though single readings can be large; an effect the other way counts as inactive or inconclusive.

Among the data in PubChem BioAssay (NCATS) are Potency values, retold here.

For `O=C(O)c1cn(-c2ccc(F)cc2)c2cc(N3CCNCC3)c(F)cc2c1=O`, the Potency result in test [1], in test [2], in test [3], in test [4], in [5] and in test [6] was “inactive” in each case. The Potency result in test [7], in test [8], in [9], in test [10], in test [11] and in test [12] was “inactive” each time. Further, the Potency in test [13] was 2.35 µM (active).
In the case of `CN(C)CCc1c[nH]c2ccc(Cn3cncn3)cc12`, the Potency entry in test [1], in [2], in test [3], in test [14], in test [10] and in test [11] was “inactive” each time. In addition, the Potency entry in test [13] was “inactive”. Moreover, in test [12], the Potency was 16.6 µM (active).
As for `O=P(O)(O)C(O)(Cn1ccnc1)P(=O)(O)O`, the Potency entry in test [1], in test [2], in test [3], in test [14], in [15] and in [6] was “inactive” each time. Besides, the Potency result in [16], in test [7], in test [10] and in test [12] was “inactive” in each case.
Turning to `Cc1cccc(C#Cc2ccccc2)n1`, the Potency result in [1], in [2], in test [3], in [4], in test [15] and in [6] was “inactive” throughout. The Potency entry in test [10], in [11] and in test [12] was “inactive” each time. Besides, the Potency is 20.9 µM (active) in test [14], 13.2 µM (active) in test [9] and 18.7 µM (active) in test [13].
As to `C=CCc1cc(OC)c(O)c(C(=O)NCCO)c1`, the Potency entry in [1], in [2], in test [3], in test [4], in test [15] and in test [6] was “inactive” throughout. Moreover, the Potency result in [17], in test [16], in [9], in test [10] and in test [11] was “inactive” each time.
`Cc1nc(-c2ccc(OCC(C)C)c(C#N)c2)sc1C(=O)O`: the Potency result in [1], in [2], in [3], in test [4], in [14] and in test [5] was “inactive” throughout. Further, the Potency result in [6], in test [7], in test [8], in [10] and in [12] was “inactive” throughout.
As for `CC1Cc2ccccc2N1NC(=O)c1ccc(Cl)c(S(N)(=O)=O)c1` (stereo not drawn), the Potency entry in test [1], in [2], in [3], in [14], in [15] and in [7] was “inactive” throughout. Further, the Potency result in test [10], in [11], in test [12] and in [13] was “inactive” throughout.
For `N=C(N=C(N)N)N1CCOCC1`, the Potency result in test [1], in [2], in test [3], in test [4], in test [14] and in test [5] was “inactive” each time. Moreover, the Potency result in [15], in [6], in [7], in [8], in [9] and in test [10] was “inactive” throughout. Besides, the Potency entry in [12] is “inactive”.
With `CC(C)[N+]1(C)[C@@H]2CC[C@H]1CC(OC(=O)C(CO)c1ccccc1)C2` (stereo partly drawn), the Potency result in test [1], in [2], in [3], in test [14] and in test [10] was “inactive” each time. For the same compound, in test [12], the Potency was 14.8 µM (active).
In the case of `O=C(O)CCNC(=O)c1ccc(N=Nc2ccc(O)c(C(=O)O)c2)cc1`, the Potency entry in test [1], in [2], in [3], in [14], in test [5] and in [15] was “inactive” each time. Also, the Potency entry in test [6], in [7], in test [10] and in [12] was “inactive” throughout. Besides, the Potency in test [11] is 0.0037 µM (active).
For the compound `CCOC(=O)C1=C[C@@H](OC(CC)CC)[C@H](NC(C)=O)[C@@H](N)C1`, the Potency entry in test [1], in test [2], in [3], in test [4], in test [14] and in test [5] was “inactive” each time. Besides, the Potency entry in test [15], in [7], in test [9], in test [10], in test [11] and in test [12] was “inactive” each time.
As to `NC(=NCc1ccccc1)NC(=O)c1nc(Cl)c(N)nc1N`, the Potency entry in test [1], in test [3], in test [14] and in [13] was “inactive” throughout. Moreover, the Potency was 6.62 µM (active) in test [2]; 10.5 µM (active) in test [16]; 9.35 µM (active) in [9]; 0.935 µM (active) in [10]; 2.09 µM (active) in test [11]; 33.2 µM (active) in test [12].
Regarding `O=C1c2c(O)cc(O)cc2OC(c2ccc(O)c(O)c2)C1O` (stereo not drawn), the Potency result in [1], in [2], in [3], in test [4], in test [14] and in test [15] was “inactive” each time. Moreover, the Potency entry in test [6], in test [8], in test [9], in test [10] and in [11] was “inactive” each time.
In the case of `Oc1ccc2ccccc2c1SSc1c(O)ccc2ccccc12`, the Potency in [1] is 20.9 µM (active); in [2], 16.6 µM (active); in test [4], 20.9 µM (active); in test [14], 23.5 µM (active); in [5], 16.6 µM (active); in test [15], 10.5 µM (active). In addition, the Potency was 23.5 µM (active) in [6]; 20.9 µM (active) in test [16]; 18.7 µM (active) in test [7]; 14.8 µM (active) in [8]; 11.8 µM (active) in [10]; 8.33 µM (active) in test [11]. The Potency in test [12] is 18.7 µM (active).
As to `Nc1ccn([C@@H]2O[C@H](CO)[C@@H](O)C2O)c(=O)n1` (stereo partly drawn), the Potency entry in test [1], in [2], in [3], in [4], in [15] and in test [6] was “inactive” each time. In addition, the Potency entry in [17], in [7], in test [12] and in test [13] was “inactive” in each case. The Potency in [5] was 8.33 µM (active); in [8] it was 4.18 µM (active); in test [11], 1.48 µM (active).
For the compound `O=C1CCc2ccc(OCCCCN3CCN(c4cccc(Cl)c4Cl)CC3)cc2N1`, the Potency entry in [1], in test [3], in [4], in [8] and in test [12] was “inactive” each time. In addition, the Potency in test [2] is 23.5 µM (active); in test [14], 23.5 µM (active); in test [11] it was 16.6 µM (active); in test [13] it was 11.8 µM (active).
Take `C[C@H](Cc1ccc(O)c(O)c1)[C@@H](C)Cc1ccc(O)c(O)c1`: the Potency was 2.09 µM (active) in test [1]; 16.6 µM (active) in test [2]; 7.43 µM (active) in [4]; 20.9 µM (active) in [14]; 5.26 µM (active) in test [15]; 14.8 µM (active) in test [18]. Besides, the Potency was 14.8 µM (active) in [11], 9.35 µM (active) in [12] and 16.6 µM (active) in test [13]. Also, the Potency result in [8] is “inactive”.
